The campaign covered roughly 2,400 compounds. About 360 (15%) were called active.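 Rule for the calls: active = viability falls under 70% at one or more tested concentrations, taken as toxicity; inactive = viability stays over 70% at every dose.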 A selection follows. Entries with a potency or affinity are not part of this list.
assay: HeLa cell cytotoxicity, dose response, cytotoxicity control for MgcRacGAP inhibitor project (AID 624300); conditions: CellTiter-Glo luminescence, 24 h; series mostly up to 100 µM; viability: at the top concentration;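 note: 100% = median of untreated control wells on the same plate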

Q: For `C=CCOC(=O)c1cc(-c2ccc(/C=C3\C(=O)NC(=O)C(C#N)=C3C)o2)ccc1Cl`, which “viability” value is on record?
A: 85.3% (inactive)

Q: Which “viability” value does the source give for `CCN1CCN(CC(=O)Nc2cc(C(F)(F)F)ccc2OCCOC)CC1` here?
A: 99.1% (inactive)

Q: Which “viability” value does the source give for `COCCNC(=O)Cn1cc(/C=N/NC(=O)c2ccc(Oc3ccc(O)cc3)cc2)c2ccccc21` here?
A: 104% (inactive)

Q: For `CCOc1cc(/C=N/n2c(C)nnc2C)ccc1O`, which “viability” value is on record?
A: 101% (inactive)

Q: With `CCOc1cc(-c2nc3ccccc3s2)ccc1O` as the molecule, how does the “viability” value read?
A: 87.2% (inactive)

Q: With `NCC[C@H](O)C(=O)N[C@@H]1C[C@H](N)[C@@H](O[C@H]2O[C@H](CN)[C@@H](O)[C@H](O)[C@H]2O)[C@H](O)[C@H]1O[C@H]1O[C@H](CO)[C@@H](O)[C@H](N)[C@H]1O` as the molecule, how does the “viability” value read?
A: 104% (inactive)

Q: Which “viability” value does the source give for `CSCc1ccc(C(=O)N2CCCC(Nc3ccc4c(c3)OCCO4)C2)o1` (centres undefined) here?
A: 100% (inactive)

Q: With `Cc1ccccc1N1C(S)=C(C#N)C(=O)NC12CCCCC2` as the molecule, how does the “viability” value read?
A: 103% (inactive)

Q: For `C/C(=N\Nc1cccc2cccnc12)c1ccc[nH]1`, which “viability” value is on record?
A: 96.6% (inactive)

Q: For `COc1ccc(CN2CCN(Cc3ccco3)CC2)cc1OC`, which “viability” value is on record?
A: 93.6% (inactive)

Q: With `O=C1C(=Cc2ccco2)CCC1=Cc1ccco1` as the molecule, how does the “viability” value read?
A: 99.7% (inactive)

Q: Which “viability” value does the source give for `CCN(CC)c1ccc(NC(=O)CCN2C(=O)c3ccccc3S2(=O)=O)c(C)c1` here?
A: 105% (inactive)

Q: For `Nc1cc(C(F)(F)F)ccc1N1CCOCC1`, which “viability” value is on record?
A: 96.6% (inactive)

Q: With `CCc1ccccc1NC(=S)NCC1CCN(c2ccc(OC)cc2)C1` (centres undefined) as the molecule, how does the “viability” value read?
A: 95% (inactive)

Q: With `Nc1ccc2c(c1)[nH]c(=O)c1cc(N)ccc12` as the molecule, how does the “viability” value read?
A: 93.6% (inactive)

Q: Which “viability” value does the source give for `Nc1ccc2nc(Cc3ccccc3)[nH]c2c1` here?
A: 115% (inactive)

Q: With `CCN(CC)S(=O)(=O)c1ccc(N/N=C/c2ccc(O)cc2)nc1` as the molecule, how does the “viability” value read?
A: 95.9% (inactive)

Q: For `O=C(c1ccc(Cl)c(S(=O)(=O)N2CCCCCC2)c1)N1CCN(c2ccc(O)cc2)CC1`, which “viability” value is on record?
A: 87% (inactive)

Q: With `CSc1nc(C)c2c(n1)N(c1ccc(O)cc1)CC2` as the molecule, how does the “viability” value read?
A: 103% (inactive)

Q: Which “viability” value does the source give for `CCN1CCN(c2ccc(N=Cc3ccccc3O)cc2)CC1` here?
A: 101% (inactive)

Q: For `CC(=O)c1c(C)c(C)c2n1CCn1c(C)ccc1-2`, which “viability” value is on record?
A: 96.3% (inactive)

Q: For `CCN=C1S/C(=C\c2ccc(O)c(OCC)c2)C(=O)N1CC`, which “viability” value is on record?
A: 101% (inactive)

Q: With `CN1C(=O)/C(=C/c2ccc(C(=O)Nc3ccc(O)cc3C(=O)O)cc2)SC1=S` as the molecule, how does the “viability” value read?
A: 103% (inactive)

Q: With `Cc1ccc(NCCCCO)cc1C` as the molecule, how does the “viability” value read?
A: 95.5% (inactive)

Q: Which “viability” value does the source give for `O=c1cc(-c2ccc(O)c(O)c2)oc2cc(O)c([C@@H]3O[C@H](CO)[C@@H](O)[C@H](O)[C@H]3O)c(O)c12` here?
A: 84.2% (inactive)

Q: Which “viability” value does the source give for `C/C(=N\NC(=O)c1cccc(N/N=C(\C)c2cc(O)ccc2O)c1)c1cc(O)ccc1O` here?
A: 86% (inactive)

Q: Which “viability” value does the source give for `Cn1c(=O)[nH]c(NCCc2ccc(O)cc2)c([N+](=O)[O-])c1=O` here?
A: 106% (inactive)

Q: With `CC(=O)C1=C(O)C(=O)N(c2ccc(O)cc2)C1c1ccccc1[N+](=O)[O-]` (centres undefined) as the molecule, how does the “viability” value read?
A: 93% (inactive)

Q: For `COc1cc(/C=N/NC(=O)c2cc[n+]([O-])cc2)ccc1O`, which “viability” value is on record?
A: 102% (inactive)

Q: With `O=C1C=CC(=O)N1c1ccccc1N1C(=O)C=CC1=O` as the molecule, how does the “viability” value read?
A: 114% (inactive)

Q: With `CCS(=O)(=O)c1ccc2oc(=O)c(/C=C(\O)c3ccc(Cl)cc3)nc2c1` as the molecule, how does the “viability” value read?
A: 99.4% (inactive)

Q: For `CN(C)CCCC1Sc2ccccc2Sc2ccccc21` (centres undefined), which “viability” value is on record?
A: 113% (inactive)

Q: For `Nc1cc([N+](=O)[O-])ccc1Nc1ccc(O)cc1`, which “viability” value is on record?
A: 91.9% (inactive)

Q: Which “viability” value does the source give for `Cc1ccc(-n2c(=S)[nH]c3sc4c(c3c2=O)CCC4)cc1` here?
A: 80.5% (inactive)

Q: For `COc1cc(/C(C)=N\NC(=O)CSc2nc3ccccc3n2C)ccc1O`, which “viability” value is on record?
A: 102% (inactive)

Q: For `CCN1CCN(CC(=O)Nc2nc3ccc(OC)cc3s2)CC1`, which “viability” value is on record?
A: 88.7% (inactive)

Q: With `CCC(=O)N1CCc2cc(S(=O)(=O)CCC(=O)NCc3ccc(C)cc3)ccc21` as the molecule, how does the “viability” value read?
A: 97.8% (inactive)

Q: With `O=C(CCc1c[nH]c2ccccc12)NCCc1ccc(O)cc1` as the molecule, how does the “viability” value read?
A: 101% (inactive)

Q: For `CCOc1ccc(CN2CCN(Cc3c[nH]c4ccccc34)CC2)cc1`, which “viability” value is on record?
A: 93.4% (inactive)

Q: For `Nc1nc2cc(S(=O)(=O)NC3=NCCCCC3)ccc2s1`, which “viability” value is on record?
A: 99.8% (inactive)

Q: Which “viability” value does the source give for `Nc1nc(N)c2[nH]c(=S)[nH]c2n1` here?
A: 90.9% (inactive)

Q: Which “viability” value does the source give for `CN(CC(=O)NCc1ccncc1)S(=O)(=O)c1ccc(Cl)cc1` here?
A: 96.8% (inactive)

Q: With `COC(=O)c1[nH]c2ccc(C)cc2c1NC(=O)Oc1ccccc1` as the molecule, how does the “viability” value read?
A: 92.6% (inactive)

Q: Which “viability” value does the source give for `O=[N+]([O-])c1ccccc1OCCNCc1ccccc1` here?
A: 96.5% (inactive)

Q: For `CC(C)[C@H](N[C@@H](C)c1ccccc1)c1c(O)ccc2ccccc12`, which “viability” value is on record?
A: 97.3% (inactive)

Q: For `COc1cccc(OC)c1OCCNC(C)(C)C`, which “viability” value is on record?
A: 100% (inactive)

Q: Which “viability” value does the source give for `Nc1ccc(OCCc2ccccc2)cc1` here?
A: 108% (inactive)

Q: With `CCn1c(-c2ccccc2)csc1=Nc1ccc(O)cc1` as the molecule, how does the “viability” value read?
A: 98.7% (inactive)

Q: For `O=c1[nH][nH]cc1C=Nc1cc(Cl)ccc1O`, which “viability” value is on record?
A: 95.4% (inactive)

Q: For `CN(C)/C=C1\NC(=S)N(c2ccccc2)C1=O`, which “viability” value is on record?
A: 99.2% (inactive)

Q: Which “viability” value does the source give for `CCc1ccc(NC(=O)CNCc2ccc(OC)c(OC)c2)cc1` here?
A: 105% (inactive)

Q: For `CCOc1ccccc1/C=c1\sc2ncnn2c1=O`, which “viability” value is on record?
A: 91.7% (inactive)

Q: With `Cn1c(=O)[nH]c(N)c(Br)c1=O` as the molecule, how does the “viability” value read?
A: 105% (inactive)

Q: For `O=C(COc1ccccc1)NCC(=O)N/N=C/c1ccc(O)cc1O`, which “viability” value is on record?
A: 103% (inactive)

Q: For `O=Nc1ccc(NOC(=O)c2ccccc2)cc1`, which “viability” value is on record?
A: 99.9% (inactive)

Q: For `Nc1ccc2c(c1)Nc1ccccc1CC2`, which “viability” value is on record?
A: 97.6% (inactive)

Q: For `CCN1CCN(CCOc2ccccc2OCc2ccccc2)CC1`, which “viability” value is on record?
A: 97.9% (inactive)

Q: With `Oc1ccc(/C=N/Nc2ncnc3nc[nH]c23)cc1` as the molecule, how does the “viability” value read?
A: 99.2% (inactive)

Q: Which “viability” value does the source give for `COc1cc(/C=N/Nc2nc(C)cc(C)n2)ccc1O` here?
A: 104% (inactive)

Q: With `Oc1ccc(/C=N/Nc2ncc(Cl)cc2Cl)cc1` as the molecule, how does the “viability” value read?
A: 107% (inactive)

Q: Which “viability” value does the source give for `COc1cc(/C=N/Nc2ccc(C(=O)O)cc2)ccc1O` here?
A: 92.5% (inactive)

Q: With `COc1cc(/C=N/NC(=O)C(C)n2nnc3ccccc32)ccc1O` (centres undefined) as the molecule, how does the “viability” value read?
A: 107% (inactive)

Q: With `COc1cc(/C=N/Nc2nc(N3CCCC3)nc(N3CCCC3)n2)ccc1O` as the molecule, how does the “viability” value read?
A: 89.4% (inactive)

Q: Which “viability” value does the source give for `O=C(O)C1CCCCC1C(=O)Nc1ccc(S(=O)(=O)N2CCOCC2)cc1` (centres undefined) here?
A: 107% (inactive)

Q: Which “viability” value does the source give for `Cc1ccn2c(=S)[nH]nc2c1` here?
A: 106% (inactive)

Q: Which “viability” value does the source give for `Oc1cc(Br)ccc1C=Nc1ccc(N2CCCCC2)cc1` here?
A: 95.8% (inactive)

Q: For `COc1ccccc1CNCC(=O)Nc1ccc(N(C)C)cc1`, which “viability” value is on record?
A: 100% (inactive)

Q: With `O=C(N/N=C/c1ccc(O)cc1)Nc1cccc2nsnc12` as the molecule, how does the “viability” value read?
A: 84.8% (inactive)

Q: Which “viability” value does the source give for `Cc1csc(=O)n1CC(=O)OC(C)C(=O)Nc1ccc(N(C)C)cc1` (centres undefined) here?
A: 106% (inactive)

Q: For `CCN(Cc1ccccc1)c1ccc(/C=N/N2CCOCC2)cc1`, which “viability” value is on record?
A: 101% (inactive)

Q: For `C=CCn1c(SCC(=O)Nc2ccc(O)cc2)nc2sc(CC)cc2c1=O`, which “viability” value is on record?
A: 92.4% (inactive)

Q: Which “viability” value does the source give for `Brc1ccccc1OCCCCCN1CCOCC1` here?
A: 95% (inactive)

Q: For `C=CCNC(=O)CN1CCN(C(c2ccccc2)c2ccccc2)CC1`, which “viability” value is on record?
A: 96.1% (inactive)

Q: With `COc1ccc(NC2CCCN(C(=O)c3ccc(C(C)=O)s3)C2)cc1` (centres undefined) as the molecule, how does the “viability” value read?
A: 108% (inactive)
